What all share (test): DAPPL (digital affinity profiling via proximity ligation, sequencing); 10 mM Tris-HCl pH 7.5, 50 mM NaCl, 1 mM DTT, 4% glycerol, room temperature, 30 min; GST-TFs on glutathione beads, 16-mer random dsDNA library, 0.1% formaldehyde crosslink after washing; high values mean tight binding
Holding throughout (settings): protein: recombinant; tags: N-terminal GST; dsDNA, one strand shown

Assay [1] concerns the target T1, ELK1 (Homo sapiens, UniProt P19419 1-428).
T1 sequence: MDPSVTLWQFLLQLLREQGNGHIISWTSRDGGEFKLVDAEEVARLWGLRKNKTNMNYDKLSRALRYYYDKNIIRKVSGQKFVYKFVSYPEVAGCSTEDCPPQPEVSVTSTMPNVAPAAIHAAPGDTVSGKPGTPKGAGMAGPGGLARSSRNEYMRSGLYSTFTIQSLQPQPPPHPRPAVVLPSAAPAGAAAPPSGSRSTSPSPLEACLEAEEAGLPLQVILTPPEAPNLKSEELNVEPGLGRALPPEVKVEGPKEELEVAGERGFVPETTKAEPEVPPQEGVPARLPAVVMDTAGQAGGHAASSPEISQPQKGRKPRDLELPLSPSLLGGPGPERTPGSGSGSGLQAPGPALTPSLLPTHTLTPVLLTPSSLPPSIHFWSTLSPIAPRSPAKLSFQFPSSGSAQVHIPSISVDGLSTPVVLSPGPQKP
The method, boiled down:
(§1)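 Pools were built from human transcription factors expressed in yeast as GST fusions, captured on glutathione beads and DNA-barcoded, along with a tag-only sample. Incubation with 200 nmole of a 16-mer random double-stranded DNA library lasted 30 min at room temperature in Tris/NaCl/DTT/glycerol buffer, and was followed by washing, 0.1% formaldehyde crosslinking, proximity ligation, PCR amplification and Illumina NextSeq500 sequencing. Binding signal is the quotient of each hexamer's read frequency for a factor and its frequency for the tag-only sample.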

Assay [2] addresses T2, GABPA (Homo sapiens, UniProt Q06546 1-454).
T2 sequence: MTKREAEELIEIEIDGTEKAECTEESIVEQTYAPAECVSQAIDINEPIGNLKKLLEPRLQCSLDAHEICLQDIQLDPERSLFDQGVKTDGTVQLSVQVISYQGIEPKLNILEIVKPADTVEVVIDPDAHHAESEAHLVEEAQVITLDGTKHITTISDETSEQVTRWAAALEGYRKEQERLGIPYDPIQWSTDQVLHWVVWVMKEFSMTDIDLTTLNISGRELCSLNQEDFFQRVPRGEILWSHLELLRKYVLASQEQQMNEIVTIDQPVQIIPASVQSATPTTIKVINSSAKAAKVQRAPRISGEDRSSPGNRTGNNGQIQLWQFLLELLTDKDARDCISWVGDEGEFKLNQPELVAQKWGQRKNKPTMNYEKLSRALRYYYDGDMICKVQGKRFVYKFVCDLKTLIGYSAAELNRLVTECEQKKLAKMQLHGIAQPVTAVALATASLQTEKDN
The method, boiled down: as §1

Assay [3] concerns the target T3, ERG (Homo sapiens, UniProt P11308 1-479).
T3 sequence: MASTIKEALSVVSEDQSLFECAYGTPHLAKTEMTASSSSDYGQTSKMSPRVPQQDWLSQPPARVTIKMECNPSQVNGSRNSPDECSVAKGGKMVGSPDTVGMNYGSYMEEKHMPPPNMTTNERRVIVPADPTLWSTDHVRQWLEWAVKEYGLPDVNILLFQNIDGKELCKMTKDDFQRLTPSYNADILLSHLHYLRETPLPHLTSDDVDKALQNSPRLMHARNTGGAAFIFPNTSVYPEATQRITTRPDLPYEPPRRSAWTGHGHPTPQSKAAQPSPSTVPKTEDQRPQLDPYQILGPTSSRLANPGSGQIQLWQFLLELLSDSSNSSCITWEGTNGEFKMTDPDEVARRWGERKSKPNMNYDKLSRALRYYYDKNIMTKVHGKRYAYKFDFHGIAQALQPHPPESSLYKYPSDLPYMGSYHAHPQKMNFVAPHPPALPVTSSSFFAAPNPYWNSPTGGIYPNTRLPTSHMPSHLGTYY
The essentials:
as §1

Assay [4] concerns the target ELF1 (Homo sapiens, UniProt P32519 1-619). The essentials: as §1
Assay [5] concerns the target SPI1 (Homo sapiens, UniProt P17947 1-270). The method, boiled down: as §1
For assay [6], the target named is SPIB (Homo sapiens, UniProt Q01892 1-262). The essentials:
as §1

Assay [7] concerns the target T4, FEV (Homo sapiens, UniProt Q99581 1-238).
T4 sequence: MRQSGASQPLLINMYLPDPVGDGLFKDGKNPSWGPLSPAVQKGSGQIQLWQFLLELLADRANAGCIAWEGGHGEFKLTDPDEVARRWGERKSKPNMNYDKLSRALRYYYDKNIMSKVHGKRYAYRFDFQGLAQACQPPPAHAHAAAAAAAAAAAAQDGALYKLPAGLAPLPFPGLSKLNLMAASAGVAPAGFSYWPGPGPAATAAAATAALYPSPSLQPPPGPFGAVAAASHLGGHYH
The essentials:
as §1

The target in assay [8] is ETV5 (Homo sapiens, UniProt P41161 1-510). The method, boiled down:
as §1

Assay [9] has as its target ELF4 (Homo sapiens, UniProt Q99607 1-663). The essentials:
as §1

In assay [10] the target is T5, ELK4 (Homo sapiens, UniProt P28324-2 1-405).
T5 sequence: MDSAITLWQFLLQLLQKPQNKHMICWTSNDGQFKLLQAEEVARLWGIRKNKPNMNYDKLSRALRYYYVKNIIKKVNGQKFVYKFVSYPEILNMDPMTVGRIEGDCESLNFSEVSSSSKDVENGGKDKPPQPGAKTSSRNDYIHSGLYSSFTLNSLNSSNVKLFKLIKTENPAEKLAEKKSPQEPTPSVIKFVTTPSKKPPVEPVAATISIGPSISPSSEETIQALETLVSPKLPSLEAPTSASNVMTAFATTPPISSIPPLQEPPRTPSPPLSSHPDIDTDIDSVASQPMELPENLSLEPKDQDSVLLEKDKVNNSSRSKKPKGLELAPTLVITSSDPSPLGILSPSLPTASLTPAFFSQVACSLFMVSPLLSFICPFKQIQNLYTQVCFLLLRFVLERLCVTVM
The essentials: as §1

In assay [11] the target is T6, ETV2 (Homo sapiens, UniProt O00321 1-342).
T6 sequence: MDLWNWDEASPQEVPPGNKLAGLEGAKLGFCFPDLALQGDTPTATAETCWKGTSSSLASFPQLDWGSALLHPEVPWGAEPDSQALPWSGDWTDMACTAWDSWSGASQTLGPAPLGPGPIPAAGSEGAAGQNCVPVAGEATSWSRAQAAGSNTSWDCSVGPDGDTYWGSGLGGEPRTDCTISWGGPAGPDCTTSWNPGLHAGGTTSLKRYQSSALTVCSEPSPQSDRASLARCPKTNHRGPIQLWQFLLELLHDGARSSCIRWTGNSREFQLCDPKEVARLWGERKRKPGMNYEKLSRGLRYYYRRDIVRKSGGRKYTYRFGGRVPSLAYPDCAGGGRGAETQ
The essentials: as §1

The target of assay [12] is ETV1 (Homo sapiens, UniProt P50549 1-477). The method, boiled down:
as §1

Assay [13] concerns the target T7, ERF (Homo sapiens, UniProt P50548 1-548).
T7 sequence: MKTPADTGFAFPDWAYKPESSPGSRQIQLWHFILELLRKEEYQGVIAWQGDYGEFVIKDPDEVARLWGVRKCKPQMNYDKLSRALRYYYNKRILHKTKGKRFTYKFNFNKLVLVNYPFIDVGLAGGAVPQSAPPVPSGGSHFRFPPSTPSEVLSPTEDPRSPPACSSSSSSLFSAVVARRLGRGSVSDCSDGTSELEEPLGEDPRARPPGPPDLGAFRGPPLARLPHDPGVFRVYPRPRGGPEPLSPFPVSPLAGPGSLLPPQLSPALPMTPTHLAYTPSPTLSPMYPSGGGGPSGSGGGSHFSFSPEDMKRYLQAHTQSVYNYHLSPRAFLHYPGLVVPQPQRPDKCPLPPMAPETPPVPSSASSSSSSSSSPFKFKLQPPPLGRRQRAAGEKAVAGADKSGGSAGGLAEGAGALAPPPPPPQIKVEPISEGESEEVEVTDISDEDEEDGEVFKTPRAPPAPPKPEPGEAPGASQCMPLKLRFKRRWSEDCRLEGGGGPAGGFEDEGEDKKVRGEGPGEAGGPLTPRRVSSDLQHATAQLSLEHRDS
The method, boiled down:
as §1

For assay [14], the target named is T8, ETV3L (Homo sapiens, UniProt Q6ZN32 1-361).
T8 sequence: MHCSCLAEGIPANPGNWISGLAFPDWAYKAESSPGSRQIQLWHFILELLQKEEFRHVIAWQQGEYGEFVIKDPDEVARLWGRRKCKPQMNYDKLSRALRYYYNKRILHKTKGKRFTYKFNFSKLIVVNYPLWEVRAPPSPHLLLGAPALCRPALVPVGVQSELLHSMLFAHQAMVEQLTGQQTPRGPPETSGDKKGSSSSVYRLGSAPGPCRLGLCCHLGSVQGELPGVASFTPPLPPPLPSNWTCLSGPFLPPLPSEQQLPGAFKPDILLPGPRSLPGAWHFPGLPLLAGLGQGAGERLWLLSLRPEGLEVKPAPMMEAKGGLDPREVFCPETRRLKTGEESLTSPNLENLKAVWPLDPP
The method, boiled down:
as §1

The target in assay [15] is T9, ETS2 (Homo sapiens, UniProt P15036 1-469).
T9 sequence: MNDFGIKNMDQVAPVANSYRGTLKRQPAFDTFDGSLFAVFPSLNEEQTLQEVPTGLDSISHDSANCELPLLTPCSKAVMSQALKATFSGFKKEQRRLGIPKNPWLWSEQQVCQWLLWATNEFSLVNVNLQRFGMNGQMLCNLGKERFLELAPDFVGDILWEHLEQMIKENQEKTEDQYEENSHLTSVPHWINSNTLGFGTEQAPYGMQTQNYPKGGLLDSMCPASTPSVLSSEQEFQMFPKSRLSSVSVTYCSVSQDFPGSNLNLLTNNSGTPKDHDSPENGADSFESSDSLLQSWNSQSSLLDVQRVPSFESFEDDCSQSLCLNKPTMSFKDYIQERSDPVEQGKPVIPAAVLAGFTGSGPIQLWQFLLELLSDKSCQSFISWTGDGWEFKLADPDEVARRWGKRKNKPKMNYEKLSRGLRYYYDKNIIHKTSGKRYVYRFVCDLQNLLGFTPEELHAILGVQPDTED
The method, boiled down:
as §1

Assay [16] has as its target T10, ETV3 (Homo sapiens, UniProt P41162-2 1-143).
T10 sequence: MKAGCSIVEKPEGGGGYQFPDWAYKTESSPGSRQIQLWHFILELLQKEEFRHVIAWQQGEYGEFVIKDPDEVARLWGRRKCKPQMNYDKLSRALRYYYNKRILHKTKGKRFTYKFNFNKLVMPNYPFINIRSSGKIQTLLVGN
The method, boiled down:
as §1

For assay [17], the target named is ETV6 (Homo sapiens, UniProt P41212 1-452). The essentials: as §1
Chain of ETV6 (P41212 whole entry): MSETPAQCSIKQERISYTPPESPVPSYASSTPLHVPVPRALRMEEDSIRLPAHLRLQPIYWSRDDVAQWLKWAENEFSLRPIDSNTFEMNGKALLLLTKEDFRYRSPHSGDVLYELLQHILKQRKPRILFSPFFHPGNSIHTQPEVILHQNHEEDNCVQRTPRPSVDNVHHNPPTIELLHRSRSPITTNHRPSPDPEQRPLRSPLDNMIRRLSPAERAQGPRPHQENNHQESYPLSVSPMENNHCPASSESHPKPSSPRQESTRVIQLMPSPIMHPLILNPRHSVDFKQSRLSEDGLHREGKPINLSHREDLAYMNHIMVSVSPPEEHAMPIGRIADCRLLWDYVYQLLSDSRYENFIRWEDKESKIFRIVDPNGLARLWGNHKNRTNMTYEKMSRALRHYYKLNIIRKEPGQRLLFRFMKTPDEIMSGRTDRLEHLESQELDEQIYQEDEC

Chain of ETV5 (P41161 whole entry): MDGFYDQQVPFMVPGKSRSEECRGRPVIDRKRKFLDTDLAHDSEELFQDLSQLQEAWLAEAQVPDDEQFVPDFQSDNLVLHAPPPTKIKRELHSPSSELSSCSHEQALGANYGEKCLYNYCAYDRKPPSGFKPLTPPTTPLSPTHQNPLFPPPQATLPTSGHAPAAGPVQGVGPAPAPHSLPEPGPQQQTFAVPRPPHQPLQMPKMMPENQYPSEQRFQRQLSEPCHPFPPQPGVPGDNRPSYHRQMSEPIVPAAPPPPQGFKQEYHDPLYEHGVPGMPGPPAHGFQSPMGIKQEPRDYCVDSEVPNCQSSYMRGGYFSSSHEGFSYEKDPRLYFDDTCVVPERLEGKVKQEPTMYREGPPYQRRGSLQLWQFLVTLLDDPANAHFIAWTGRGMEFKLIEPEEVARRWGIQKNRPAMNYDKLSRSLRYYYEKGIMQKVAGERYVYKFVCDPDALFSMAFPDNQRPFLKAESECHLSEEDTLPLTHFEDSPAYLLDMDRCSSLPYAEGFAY
Chain of ETV1 (P50549 whole entry): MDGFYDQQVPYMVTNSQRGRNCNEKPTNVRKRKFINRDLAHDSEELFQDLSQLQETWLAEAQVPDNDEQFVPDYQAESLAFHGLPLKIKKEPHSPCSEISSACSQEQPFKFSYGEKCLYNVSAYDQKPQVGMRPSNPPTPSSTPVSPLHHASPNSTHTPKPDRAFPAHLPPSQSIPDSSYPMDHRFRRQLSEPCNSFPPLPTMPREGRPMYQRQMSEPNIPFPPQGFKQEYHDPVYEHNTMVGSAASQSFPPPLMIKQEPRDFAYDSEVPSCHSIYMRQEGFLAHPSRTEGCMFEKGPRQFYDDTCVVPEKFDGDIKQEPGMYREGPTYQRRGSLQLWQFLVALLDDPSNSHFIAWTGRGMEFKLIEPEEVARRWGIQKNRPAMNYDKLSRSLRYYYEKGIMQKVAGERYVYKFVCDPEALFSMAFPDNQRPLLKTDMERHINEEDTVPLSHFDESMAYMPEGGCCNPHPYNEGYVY
Chain of ELF1 (P32519 whole entry): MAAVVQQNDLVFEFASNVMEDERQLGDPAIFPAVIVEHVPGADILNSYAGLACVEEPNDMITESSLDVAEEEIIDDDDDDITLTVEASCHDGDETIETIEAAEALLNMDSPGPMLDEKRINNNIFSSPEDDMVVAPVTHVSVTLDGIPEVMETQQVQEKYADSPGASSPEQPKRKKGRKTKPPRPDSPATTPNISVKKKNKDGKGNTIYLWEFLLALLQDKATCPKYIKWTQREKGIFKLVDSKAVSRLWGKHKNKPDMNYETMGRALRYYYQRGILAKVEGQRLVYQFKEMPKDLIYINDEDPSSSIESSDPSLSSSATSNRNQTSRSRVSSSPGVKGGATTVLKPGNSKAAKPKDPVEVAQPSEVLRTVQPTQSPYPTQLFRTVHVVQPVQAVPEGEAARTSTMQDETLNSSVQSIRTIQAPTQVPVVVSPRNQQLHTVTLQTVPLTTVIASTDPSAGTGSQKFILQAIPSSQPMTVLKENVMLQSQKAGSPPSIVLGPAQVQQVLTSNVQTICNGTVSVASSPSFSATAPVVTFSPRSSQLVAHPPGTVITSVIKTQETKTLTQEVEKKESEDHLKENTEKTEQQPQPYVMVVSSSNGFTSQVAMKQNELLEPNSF
Chain of SPIB (Q01892 whole entry): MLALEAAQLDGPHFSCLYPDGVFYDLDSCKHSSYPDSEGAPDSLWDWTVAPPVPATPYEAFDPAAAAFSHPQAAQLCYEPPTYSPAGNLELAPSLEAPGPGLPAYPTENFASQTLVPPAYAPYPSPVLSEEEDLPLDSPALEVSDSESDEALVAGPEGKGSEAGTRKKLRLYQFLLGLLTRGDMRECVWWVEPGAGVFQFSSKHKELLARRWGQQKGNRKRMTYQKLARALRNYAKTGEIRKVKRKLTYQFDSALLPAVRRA
Chain of ELF4 (Q99607 whole entry): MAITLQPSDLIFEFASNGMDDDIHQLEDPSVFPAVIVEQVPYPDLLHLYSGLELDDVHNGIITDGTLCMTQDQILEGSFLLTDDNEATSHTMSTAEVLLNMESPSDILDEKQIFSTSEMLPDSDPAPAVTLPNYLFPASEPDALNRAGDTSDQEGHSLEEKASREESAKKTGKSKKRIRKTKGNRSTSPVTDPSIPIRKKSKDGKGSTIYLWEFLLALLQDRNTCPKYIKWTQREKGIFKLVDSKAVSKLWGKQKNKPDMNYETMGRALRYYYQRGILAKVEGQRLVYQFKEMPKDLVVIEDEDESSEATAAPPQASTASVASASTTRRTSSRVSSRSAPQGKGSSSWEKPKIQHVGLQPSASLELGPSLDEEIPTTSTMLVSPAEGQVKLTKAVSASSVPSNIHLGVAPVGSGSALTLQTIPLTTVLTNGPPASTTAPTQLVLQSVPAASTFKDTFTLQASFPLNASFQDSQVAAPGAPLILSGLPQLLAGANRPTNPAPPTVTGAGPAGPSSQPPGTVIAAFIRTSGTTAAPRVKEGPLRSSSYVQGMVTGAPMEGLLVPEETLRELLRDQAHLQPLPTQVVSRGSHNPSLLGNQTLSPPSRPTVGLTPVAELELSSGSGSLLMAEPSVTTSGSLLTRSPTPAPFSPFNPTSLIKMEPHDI

For GCAATC, the binding signal was 1.05 fold enrichment (6-mer frequency, TF over GST control) in assay [1]; 1.04 fold enrichment (6-mer frequency, TF over GST control) in assay [2]; 1.03 fold enrichment (6-mer frequency, TF over GST control) in assay [3]; 1.09 fold enrichment (6-mer frequency, TF over GST control) in assay [4]; 1.02 fold enrichment (6-mer frequency, TF over GST control) in [5]; 1.05 fold enrichment (6-mer frequency, TF over GST control) in [6]. In addition, the binding signal is 1.05 fold enrichment (6-mer frequency, TF over GST control) in assay [7]; 1.06 fold enrichment (6-mer frequency, TF over GST control) in assay [8]; 1.02 fold enrichment (6-mer frequency, TF over GST control) in [9]; 1.07 fold enrichment (6-mer frequency, TF over GST control) in [10]; 1.05 fold enrichment (6-mer frequency, TF over GST control) in assay [11]; 1.06 fold enrichment (6-mer frequency, TF over GST control) in [12]. Moreover, the binding signal was 1.03 fold enrichment (6-mer frequency, TF over GST control) in assay [13]; 1.01 fold enrichment (6-mer frequency, TF over GST control) in assay [14]; 1.04 fold enrichment (6-mer frequency, TF over GST control) in assay [15]; 1.06 fold enrichment (6-mer frequency, TF over GST control) in assay [16]; 1.11 fold enrichment (6-mer frequency, TF over GST control) in [17].

Values taken from PMC7862700, “An all-to-all approach to the identification of sequence-specific readers for epigenetic DNA modifications on cytosine”.
